In PubChem BioAssay (NCI):
The panel holds about 83,000 compounds, 20% with a hit somewhere; the sample as a whole holds those more often.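 Each cell line was grown in a 96-well plate and treated with one concentration of compound for 48 hours. Values below 10 were considered active.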 Active and inactive are the calls of the source.

Each compound was assayed on TK-10 renal (assay: NCI-60 one-dose screen, 48 h (100 = growth as untreated, 0 = no growth, -100 = all killed)). Details: 10 µM unless noted.

Row | SMILES | growth
1 | COc1ccc(Sc2ccc3[nH]c(=O)nc(N)c3c2)cc1 | 105% (inactive)
2 | CCN1C(=O)C2(Nc3ccccc3S2)c2cc(C)ccc21 (configuration not stated) | 107% (inactive)
3 | CCOC(=O)c1cn2c3c(cc(F)cc3c1=O)C(CC)c1ccccc1C2 (configuration not stated) | 111% (inactive)
4 | Cc1nn(CC(=O)O)c2c1C(=O)CC(C)(C)C2 | 89.9% (inactive)
5 | O=C1/C(=C/c2ccc(Oc3ccccc3)cc2)N=C(c2ccccc2)N1CCc1cccs1 | 80.6% (inactive)
6 | COc1cccc(C2C3=C(COC3=O)N(CCO)c3cc4c(cc32)OCO4)c1 (configuration not stated) | 59.8% (inactive)
7 | COc1ccc2c(c1)c(=O)oc1c(C)c(OCC(C)=O)ccc12 | 82.7% (inactive)
8 | CC1=C(C/C=C(\C)CCC[C@H](C)CCC[C@H](C)CCCC(C)C)C(=O)c2ccccc2C1=O | 95.6% (inactive)
9 | O=S(=O)(OCCO)c1ccccc1 | 100% (inactive)
10 | COc1ccc(-c2nc3sccn3c2/C=C/C(=O)c2cc(OC)c(OC)c(OC)c2)cc1OC | 82.6% (inactive)
11 | Cc1nc(NN)c([N+](=O)[O-])c(NN)n1 | 118% (inactive)
12 | COc1cc(/C=C2\C(=O)N(c3c(Cl)cccc3Cl)c3ccccc32)cc(OC)c1O | 48.2% (inactive)
13 | COc1cc(C2C3=C(COC3=O)N(CCO)c3cc4c(cc32)OCO4)cc(OC)c1O (configuration not stated) | 61.8% (inactive)
14 | COc1ccccc1CNCCCCCCCCCCCCN1C(=O)c2ccc3c4c(ccc(c24)C1=O)C(=O)N(CCCCCCCCCCCCNCc1ccccc1OC)C3=O | -46.7% (active)
15 | CCCCCCCCCCCCCCCC[N+]1(C)CCOCC1 | -36.8% (active)
16 | Cn1cc(C(=O)NCCC(=N)N)cc1NC(=O)CN=C(N)N | 109% (inactive)
17 | Nc1cccc2c(=S)c3ccccc3[nH]c12 | 192% (inactive)
18 | CCN1CCN(c2nc3ccccc3c3c(=O)c4cc(F)ccc4sc23)CC1 | 85.2% (inactive)
19 | Cc1ccc(N(CSc2ccc(Cl)cc2)CSc2ccc(Cl)cc2)cc1 | 92.2% (inactive)

Row | SMILES | growth
20 | O=C1C(Cl)=C(NCCCN2CCOCC2)C(=O)c2ccccc21 | 131% (inactive)
21 | O=[N+]([O-])c1ccc(O)c2ncccc12 | 83.2% (inactive)
22 | O=C(Nc1ccccc1)Oc1cccc2cccnc12 | 104% (inactive)
23 | Cc1ccc(C)c2c1sc1nc3nc4sc5ccccc5n4c(=N)c3c(=O)n12 | 162% (inactive)
24 | O=C(c1ccccc1)C(Br)C(Br)c1cccc([N+](=O)[O-])c1 (configuration not stated) | -25.4% (active)
25 | COc1cc(/C=C2\C(=O)Nc3ccccc32)cc(OC)c1O | 88.5% (inactive)
26 | O=c1ccc2ccccc2o1 | 98.3% (inactive)
27 | Cc1nc(-c2ccccc2)cc2c(O)c(C(=O)N/N=C/Cc3ccccc3)[nH]c(=O)c12 | 109% (inactive)
28 | CN1CCc2cccc3c2C1Cc1ccc(O)c(O)c1-3 (configuration not stated) | 129% (inactive)
29 | COc1cccc(C2C3=C(COC3=O)N(CCO)c3cc4c(cc32)CCC4)c1 (configuration not stated) | 53.8% (inactive)
30 | COc1cc(CNCCCN2C(=O)c3ccc4c5c(ccc(c35)C2=O)C(=O)N(CCCNCc2cc(OC)c(OC)c(OC)c2)C4=O)cc(OC)c1OC | -28.5% (active)
31 | O=C1C=CC(=O)N1CCCCCCCCCCN1C(=O)C=CC1=O | 106% (inactive)
32 | CCCCC/C=C\C/C=C/CCCCCCCCNC(=O)Nc1ccc([N+](=O)[O-])cc1 | 82.5% (inactive)
33 | Clc1ccc(C2=NN(c3ccccc3)[C@H](c3cn(-c4ccccc4)nc3-c3ccccc3)C2)cc1 | 114% (inactive)
34 | OB(O)c1ccccc1 | 105% (inactive)
35 | COc1cccc2c(=O)c3c(sc12)c(NCCN(C)C)nc1ccccc13 | 47.2% (inactive)
36 | O=C(N/N=C/c1ccc(F)cc1)c1[nH]c2ccc(I)cc2c1-c1ccccc1 | 65.2% (inactive)
37 | COc1ccc(-c2nc3sc(C)cn3c2/C=C/C(=O)c2cc(OC)c(OC)c(OC)c2)cc1 | 96.9% (inactive)
